Screening results (PubChem)
FUS yeast rescue – rescues growth of FUS-expressing yeast; S. cerevisiae FUS-expressing, growth rescue, OD600, 24 h; Potency, µM (top dose mostly 76.6 µM), usual class: activators; hit rate 0.24% among 390,000; AID 1347120;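 further: plate controls were DMSO vehicle for no effect and reference control for full effect; nearly all actives have a fitted effect of over 55% in size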
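Galactose (2%) drives FUS expression in yeast precultured in raffinose; seeding density OD 0.005. Test compounds incubated 24hr at 30C and 99% humidity before absorbance at 600 nm was measured.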
aSyn yeast inh – alpha-synuclein toxicity inhibition in yeast; Yeast expressing alpha-synuclein, growth rescue, BacTiter-Glo, 24 h; Potency, µM (top dose mostly 46.1 µM), without a hit: at the top dose growth rescue (activation), usual class: activators; AID 652106; hit rate 0.14% among 370,000; further: % of control where 0% means no effect; nearly all actives have a fitted effect of over 65% in size
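Galactose-induced alpha-syn yeast (OD600=0.02, raffinose-pregrown) + pinned cpd, 24 hr, 30 deg C; growth by BacTiter-Glo luminescence. Growth restoration scores as activation.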
Abeta yeast res – A-beta toxicity reversal in yeast; yeast expressing A-beta42, growth rescue, OD600, 48 h; response scale: 0% DMSO, 100% iron-clioquinol control; Potency, µM (titrated, usually from 46.1 µM), most hits filed as activators; hit rate 0.063% among 410,000; AID 1347071; further: nearly all actives have a fitted effect of over 55% in size
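Growth rescue measured by 600 nm absorbance after 48 h yeast culture at 30 C with compound. Values normalized between DMSO and an equimolar ferric chloride plus clioquinol control.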
TDP-43 yeast inh – inhibitors of TDP-43 toxicity in yeast; TDP-43 expressing yeast growth rescue, BacTiter-Glo, 24 h; Potency, µM (top dose mostly 46.1 µM), for the others: top-dose growth rescue (activation), most hits filed as activators; hit rate 1.8% among 410,000; further: % of control where 0% means no effect; nearly all actives have a fitted effect of over 50% in size
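Yeast expressing TDP-43 (pregrown in raffinose, seeded at OD600=0.02 in galactose medium) exposed to compounds 24 hr at 30 deg C. Growth read by BacTiter-Glo luminescence; rescue of toxicity appears as increased signal.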
An asterisk follows results filed as active; i = inactive; ? = inconclusive; . = not tested or not shown; ! = not active in a repeat; [ ] = another dose, or the depositor's remark. Most compounds without a hit are left out; they make up all but 2.1% or so of the library. The call rests on the fitted dose curve; in most records, active means well fitted curve in the direction sought with a large enough effect; inconclusive means small, poorly fitted or top-dose-only effect, or another doubt; inactive means no such curve, though single readings can be large; an effect the other way counts as inactive or inconclusive. Potency means the concentration at half of the fitted maximal effect.

SMILES | FUS yeast rescue | aSyn yeast inh | Abeta yeast res | TDP-43 yeast inh
Cc1ccccc1CNCCCSc1nnnn1C | i | . | i | 0%[9.22 µM]
Cc1c(C(=O)N(C)Cc2ccccc2)sc2nc(-c3ccc(F)cc3)cn12 | ? | . | i | 22µM*
CC(C)(C)OC(=O)N1CCC(c2c(C(=O)NCCN3CCCC3)cnn2-c2ccc(Cl)cc2)CC1 | i | . | i | 0%
CC1CCc2c(C(=O)Nc3ccc(N4CCOCC4)cc3)csc2C1 (stereo not drawn) | i | 6% | i | 7.1µM*
Cc1nn(C(C)C(=O)N2CCN(c3ccccn3)CC2)c(=O)c2cc3occc3n12 (stereo not drawn) | i | -3% | i | 3%
C[C@]12CCC(O)CC1=CCC1C2CC[C@]2(C)/C(=N\NC(N)=S)CCC12 (stereo partly drawn) | i | 3% | 2.5µM* | 25%
Brc1c(CSc2nc3ccccc3o2)nc2ncccn12 | i | 9% | i | 13µM*
Cc1nc(Cl)sc1C(=O)Nc1cc(F)cc(F)c1 | i | 3% | i | 11µM*
CC(=O)/C(=C/c1ccccc1)C(=O)Nc1ccccc1C | i | ? | i | 2.5µM*
COC(=O)[C@@]12CCCN1[C@H](c1ccc(-c3ccc(OC)cc3)c(OC)c1)[C@@H]1C(=O)N(C)C(=O)[C@@H]12 | ? | -6% | i | ?
O=c1c2ccccc2nnn1Cc1ccccc1 | i | 9% | i | 18µM*
O=C(COC(=O)c1ccc(C(F)(F)F)cc1)NC(=O)C1CCCCC1 | . | 1% | . | .
O=C(O)c1ccc(NCc2ccc(Br)cc2)cc1 | i | 3% | i | 3.5µM*
CCC(=O)N1CCc2cc(CNS(=O)(=O)c3ccc(Cl)s3)ccc21 | i | . | i | 13µM*
CN(C)C(=O)CCc1ccc2c3c([nH]c2c1)[C@]1(CCC2CCCC2)[C@@H](C(=O)N2CCOCC2)C[C@H](CC(=O)NCCC2=CCCCC2)C(=O)N1CC3 | 16µM* | 0% | i | 21%
COc1ccc(N(C(=O)c2ccncc2)S(=O)(=O)c2ccc(Cl)cc2)cc1 | i | 10µM* | i | 0.89µM*
Cc1nnc(SCc2ccc(C(=O)Nc3cc(Cl)ccc3C)cc2)s1 | i | 0% | i | 10µM*
O=C(Nn1cc(C(=O)Nc2ccccc2F)c2ccccc2c1=O)c1cnccn1 | i | -18% | i | -7%
Cc1ccccc1-c1nc(C(=O)NCC2CCCO2)cc2c1[nH]c1ccccc12 (stereo not drawn) | i | 6% | i | 10µM*
COc1cc(/C=C(/C#N)C(=O)NCc2ccccc2)cc(OC)c1OC | i | ? | i | 20µM*
Cc1ccccc1NS(=O)(=O)c1ccc(C(=O)N2CCCC2)cc1 | . | -2% | i | 1%
CCCS(=O)(=O)NC(=O)C1(C)CCN(C(=O)Cc2ccc(F)cc2)C1 (stereo not drawn) | i | -11% | i | 12%
O=C(OCc1ccccc1Cl)c1ccc(-n2cnnc2)cc1 | i | 12% | i | 13µM*
Cc1ccc(/C=C2\SC(N3CCCCC3)=NC2=O)cc1 | i | 0% | i | 10µM*
Cc1nc(C)c(-c2csc(Nc3ccc(Cl)cn3)n2)s1 | i | -27% | i | 13µM*
SMILES | FUS yeast rescue | aSyn yeast inh | Abeta yeast res | TDP-43 yeast inh
Cc1ccc2ccc3c(c2n1)NS(=O)(=O)c1ccc(C(F)(F)F)cc1-3 | . | 10µM* | . | .
CN(c1ccccc1)S(=O)(=O)c1ccc(NC(=S)NC(=O)C2CC2)cc1 | i | 1% | i | 18µM*
O=C(NCCc1nc2ccccc2n1CCOc1cccc2ccccc12)C1CCCCC1 | . | -3% | . | .
Cc1ccccc1CCNC(=O)C1CCN(S(=O)(=O)c2ccc3c(ccn3C)c2)CC1 | i | . | i | 23%
Cn1c2ccccc2c(=O)c2ccc(NCc3ccc4c(c3)OCO4)cc21 | i | -19% | i | 16µM*
Cc1ccc(C)c(NC(=S)NC(=O)c2cncc(Br)c2)c1 | i | -4% | ? | 11µM*
CSc1ccc(CCNC(=O)C(C)n2c(C)c3cnn(-c4ccccc4)c(=O)c3c2C)cc1 (stereo not drawn) | i | . | i | 13%
CCn1cc(S(=O)(=O)c2ccc(Cl)cc2)c(=O)c2cc(F)c(N3CCOCC3)cc21 | i | . | i | 7%
Cc1ccc2nc(N3CCN(C(=O)C4COc5ccccc5O4)CC3)sc2c1 (stereo not drawn) | i | . | i | 20µM*
CC(C)=CC(=O)Nc1ccc(OCc2ccccc2)cc1 | i | -21% | i | 13µM*
CCCOc1ccc(F)cc1-c1cc(C(=O)NCc2ccccc2OC)[nH]n1 | i | 19% | i | 35µM*
CCc1ccc(NC(=O)CSC2=Nc3ccccc3C3=NC(CCC(=O)NCc4ccccc4OC)C(=O)N23)cc1 (stereo not drawn) | i | . | i | -11%
COc1cccc2sc(N3CCN(C(=O)CS(=O)(=O)c4ccc(Cl)cc4)CC3)nc12 | i | . | i | ?
COc1ccc(NC(=S)Nc2cccc([N+](=O)[O-])c2)cc1 | i | 0% | i | ?
COC(=O)C1=C(C)N(Cc2ccccc2)C(=S)N[C@H]1c1ccc(Br)cc1 | ? | 4% | i | 16µM*
CN=c1sc2c(n1C)C(=O)c1ccccc1C2=O | . | 3% | i | 11µM*
COc1ccc2c(c1)c1nnc(SC)nc1n2C | i | 3.5µM* | i | 2.8µM*
Cc1cc(C)cc(NC(=O)CCc2c(C)nc3c(c2C)c(=O)n(C)c(=O)n3C)c1 | i | . | i | 1%
O=C(c1ccc2ncsc2c1)N1CCN(c2cccc(C(F)(F)F)c2)CC1 | ? | -2% | 18µM* | 0%
O=S(=O)(c1ccc(Cl)cc1)c1nnn2c1nc(N1CCCCC1)c1sccc12 | i | . | i | 7%
COc1cccc2sc3ccc(C#Cc4ccc(N)cc4)cc3c(=O)c12 | 32µM* | 1% | i | -2%
COc1ccc(N=C2SC(CC(=O)Nc3ccccc3)C(=O)N2CCc2ccccn2)cc1 (stereo not drawn) | . | -2% | i | 21%
CCCCNC(=O)CCCn1c(=O)c2ccccc2n(Cc2ccc(Cl)cc2)c1=O | i | . | i | 10%
Clc1ccc(-c2csc(N/N=C/c3cccnc3)n2)c(Cl)c1 | ? | -1% | i | 13µM*
Cc1sc2ncnc(N3CCN(S(=O)(=O)c4ccccc4)CC3)c2c1C | . | -3% | i | 18µM*
SMILES | FUS yeast rescue | aSyn yeast inh | Abeta yeast res | TDP-43 yeast inh
COc1ccc(NC(=O)Cn2c(CCC(=O)O)ccc2-c2ccccc2)cc1Cl | i | . | i | 22%
O=C(CSc1nnc(-c2ccccc2Cl)o1)N1CCCc2ccccc21 | i | . | i | ?
COc1ccc(NC(=O)c2sc3nc(C)c(C(=O)Nc4ccc(C)cc4C)c(-c4ccc(C)o4)c3c2N)cc1 | ? | . | i | ?
O=C(c1ccccc1)N1CCN=C1SCc1ccc([N+](=O)[O-])cc1 | i | 2% | i | 10µM*
C[C@H]1CN([C@@H](C)CO)C(=O)CCCn2cc(nn2)CO[C@@H]1CN(C)S(=O)(=O)c1ccc2ccccc2c1 | i | 3.5µM* | i | 12%
Nc1ccc(C#Cc2ccc3sc4ccccc4c(=O)c3c2)cc1 | i | 2% | i | 15%
COc1ccc(OC)c(NC(=O)CC2SC(=Nc3ccccc3)N(CCc3ccccn3)C2=O)c1 (stereo not drawn) | 35µM* | 8% | i | 2%
Cc1cccc(C)c1NC(=O)CSCc1cnn(-c2ccccc2)c1-n1cccc1 | i | . | i | 25µM*
